The source of these data is PubChem BioAssay.

Values without a mark were called inactive. Activity calls are given as the source filed them.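 The calls were made as follows: active = thallium flux through the channel raised or lowered by more than 3 SD from vehicle-only wells, actives on both sides; inactive = the rest.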

Common to all, as to test: modulators of BK channel variants, profiling panel, selectivity assay, cell-based, U2OS BacMam, thallium flux, beta subunits (AID 1259406);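 also: initial slope of Thallos dye fluorescence rise after thallium is added; log ratio against the mean of 0.3% DMSO vehicle wells on the same plate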
In assay [1] the test system is F380Y. The settings on record: at 30 µM.
For assay [2], the system named is F380Y/beta1. Particulars: at 30 µM.
The subject of assay [3] is F380Y/beta2Delta. The settings on record: at 30 µM.
Assay [4] concerns F380Y/beta4. The settings on record: at 30 µM.
Assay [5] deals with Calcium-activated potassium channel subunit alpha-1 (Homo sapiens) + Leucine-rich repeat-containing protein 26 (Homo sapiens) (UniProt Q12791+Q2I0M4). The settings on record: F380Y/Slo1WT/gamma1, at 30 µM.
Sequence of Calcium-activated potassium channel subunit alpha-1 (Homo sapiens) + Leucine-rich repeat-containing protein 26 (Homo sapiens) (Q2I0M4 whole entry, looked up, one chain of several): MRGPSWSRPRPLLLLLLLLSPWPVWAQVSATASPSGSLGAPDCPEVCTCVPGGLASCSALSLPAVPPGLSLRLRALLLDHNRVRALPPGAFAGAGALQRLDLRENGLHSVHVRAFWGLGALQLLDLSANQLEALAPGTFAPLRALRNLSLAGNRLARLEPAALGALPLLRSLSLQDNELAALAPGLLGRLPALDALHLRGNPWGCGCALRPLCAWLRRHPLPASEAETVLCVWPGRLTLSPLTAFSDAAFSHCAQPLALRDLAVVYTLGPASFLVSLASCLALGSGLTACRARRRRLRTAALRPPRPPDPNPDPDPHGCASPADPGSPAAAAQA
Assay [6] deals with R275C. The settings on record: at 30 µM.
For assay [7], the system named is R275C/beta1. The settings on record: at 30 µM.
The subject of assay [8] is R275C/beta2Delta. Particulars: at 30 µM.
Assay [9] has as its system R275C/beta4. Particulars: at 30 µM.
In assay [10] the test system is R275C/Slo1WT/beta2. Particulars: at 30 µM.

For the compound `CCOC(=O)c1nn(-c2ccc(C(C)(C)C)cc2)c(=O)c(C#N)c1C`, the log fold change Tl+ flux was -0.364 (active) in assay [1]; -0.189 (active) in assay [2]; -0.281 (active) in [3]; -0.097 (active) in [4]; -0.15 (active) in assay [5]; -0.52 (active) in [6]. Besides, the log fold change Tl+ flux was -0.383 (active) in assay [7], -0.219 (active) in assay [8], -0.26 (active) in [9] and -0.0278 in assay [10].

Turning to `COC(=O)c1ccc(S(=O)(=O)NNc2ncnc3cc(C(C)(C)C)sc23)n1C`, the log fold change Tl+ flux in assay [1] is 0.00239; in [2], 0.00797; in [3] it was 0.0347; in [4], 0.0667; in [5], 0.00885; in assay [6], 0.0131. The log fold change Tl+ flux in [7] was -0.027; in assay [8] it was 0.00378; in assay [9], -0.0156; in [10], 0.0399.

In the case of `O=C1C(=Cc2cc(-c3ccccc3)c(C(F)(F)F)s2)CSc2ccc(Cl)cc21`, the log fold change Tl+ flux in assay [1] is 0.00549; in assay [2] it was 0.0168; in [3] it was 0.0287; in assay [4], -0.022; in [5] it was -0.0261; in [6] it was -0.00201. Moreover, the log fold change Tl+ flux is -0.0099 in assay [7], -0.0048 in [8], 0.0191 in assay [9] and 0.0572 in assay [10].

As to `Cc1nn(-c2ccccc2)nc1C(=O)NNC(=O)CSCc1cccc2ccccc12`, the log fold change Tl+ flux in [1] is 0.029; in [2], 0.0449; in assay [3], 0.0266; in [4] it was -0.00465; in assay [5], -0.0205; in [6], 0.0152. In addition, the log fold change Tl+ flux is 0.0429 in [7], -0.0226 in [8], 0.097 (active) in [9] and 0.0123 in assay [10].

Take `COc1ccc(C(=O)NNC(=O)c2c(OC)cc(C(F)(F)F)cc2C(F)(F)F)cc1`: the log fold change Tl+ flux in [1] is 0.044; in assay [2], 0.017; in [3] it was -0.00926; in assay [4], 0.0361; in assay [5], 0.00672; in [6], 0.0148. Further, the log fold change Tl+ flux in assay [7] is 0.0608; in assay [8] it was 0.00715; in assay [9] it was 0.021; in assay [10], 0.015.

`O=C(Nc1ccc(-n2ccc(C(F)(F)F)n2)cc1)C1=Cc2cc(Cl)ccc2OC1`: the log fold change Tl+ flux in assay [1] is 0.0274; in [2], -0.019; in assay [3] it was 0.0253; in assay [4] it was -0.0159; in assay [5] it was -0.106; in assay [6] it was -0.0271. Further, the log fold change Tl+ flux in assay [7] was -0.0315; in assay [8] it was 0.035; in assay [9], -0.0139; in assay [10], -0.0341.

On to `O=C(Nc1ccc(F)cc1)N1CCN(Cc2ccccc2)CC1`, for which the log fold change Tl+ flux in assay [1] was 0.0438; in [2], 0.00516; in assay [3] it was 0.00491; in assay [4], 0.032; in [5], 0.0285; in assay [6], 0.0233. In addition, the log fold change Tl+ flux in assay [7] is 0.0689; in assay [8], -0.00966; in [9], 0.0882 (active); in assay [10] it was 0.000608.

Take `CCOC(=O)C(C)Oc1ccc(NS(=O)(=O)c2cc(OC)ccc2OC)cc1Cl` (stereo not given): the log fold change Tl+ flux in assay [1] is -0.0459; in assay [2], -0.0343; in [3], -0.0957; in assay [4] it was -0.104 (active); in assay [5], -0.0848; in assay [6], -0.0618. Also, the log fold change Tl+ flux in assay [7] is 0.0118; in [8] it was -0.0738; in assay [9] it was -0.0156; in [10], -0.0391.

As for `Cc1cc(C(=O)N2CCN(c3ncccc3C#N)CC2)no1`, the log fold change Tl+ flux in assay [1] is -0.0195; in [2], 0.00841; in assay [3] it was -0.0191; in [4] it was 0.032; in assay [5] it was -0.00848; in [6], 0.011. Also, the log fold change Tl+ flux in assay [7] is 0.022; in assay [8], 0.0483; in assay [9] it was 0.00374; in assay [10], 0.00615.

On to `Cc1onc(-c2c(Cl)cccc2Cl)c1C1=NCCO1`, for which the log fold change Tl+ flux was -0.0274 in [1]; -0.0222 in [2]; -0.0541 in assay [3]; -0.0118 in assay [4]; -0.0114 in [5]; -0.0117 in [6]. The log fold change Tl+ flux was -0.0507 in assay [7], -0.0377 in assay [8], 0.0277 in assay [9] and -0.00731 in [10].

On to `CCOC(=O)c1sc(SC)nc1N`, for which the log fold change Tl+ flux in assay [1] is -0.000489; in assay [2], -0.00635; in [3] it was 0.00305; in assay [4], 0.00634; in assay [5], -0.00935; in assay [6] it was 0.0886 (active). The log fold change Tl+ flux is -0.00543 in [7], -0.0273 in [8], -0.000536 in [9] and 0.0235 in assay [10].

As to `CN1CCN(S(=O)(=O)c2ccc(CNC(=O)c3ccccc3)s2)CC1`, the log fold change Tl+ flux in assay [1] was -0.0286; in assay [2], -0.0353; in assay [3], -0.0627; in assay [4] it was -0.0096; in assay [5], -0.0465; in assay [6], 0.0435. Also, the log fold change Tl+ flux is 0.0151 in assay [7], -0.00195 in assay [8], 0.00386 in assay [9] and -0.0258 in assay [10].

Turning to `O=S(=O)(Nc1ccccc1SCc1ccc2nonc2c1)c1cccs1`, the log fold change Tl+ flux is -0.159 (active) in [1]; -0.065 in assay [2]; -0.0553 in assay [3]; -0.14 (active) in assay [4]; -0.142 (active) in assay [5]; -0.262 (active) in assay [6]. Besides, the log fold change Tl+ flux is 0.0365 in [7], -0.00587 in assay [8], -0.0288 in [9] and -0.239 (active) in assay [10].
